Measured values from PubChem BioAssay (NCI).
About 83,000 compounds went through this panel and 20% of them were active in at least one assay; those are over-represented in the sample as a whole.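 The test compound was applied at a single concentration to cells in 96-well plates for 48 hours, and percent growth was recorded.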 The source made the active and inactive calls. How the source made its calls: active means growth percent below 10; inactive means the rest.

Assays:
Experiment in all cases: NCI-60 one-dose screen, 48 h (100 = growth as untreated, 0 = no growth, -100 = all killed)
Conditions in all cases: 10 µM unless noted
HCT-15 colon = test system: HCT-15 colon
HT29 colon = test system: HT29 colon
SNB-75 CNS = test system: SNB-75 CNS
SNB-19 CNS = test system: SNB-19 CNS
U251 CNS = test system: U251 CNS
PC-3 prostate = test system: PC-3 prostate
SK-MEL-5 melanoma = test system: SK-MEL-5 melanoma
UACC-62 melanoma = test system: UACC-62 melanoma
LOX IMVI melanoma = test system: LOX IMVI melanoma
SK-MEL-28 melanoma = test system: SK-MEL-28 melanoma
SK-MEL-2 melanoma = test system: SK-MEL-2 melanoma
EKVX NSCLC = test system: EKVX NSCLC
SN12C renal = test system: SN12C renal
UO-31 renal = test system: UO-31 renal
ACHN renal = test system: ACHN renal
CAKI-1 renal = test system: CAKI-1 renal
CCRF-CEM leukemia = test system: CCRF-CEM leukemia
MOLT-4 leukemia = test system: MOLT-4 leukemia
TK-10 renal = test system: TK-10 renal
A498 renal = test system: A498 renal

| SMILES | growth (HCT-15 colon) | growth (HT29 colon) | growth (SNB-75 CNS) | growth (SNB-19 CNS) | growth (U251 CNS) | growth (PC-3 prostate) | growth (SK-MEL-5 melanoma) | growth (UACC-62 melanoma) | growth (LOX IMVI melanoma) | growth (SK-MEL-28 melanoma) | growth (SK-MEL-2 melanoma) | growth (EKVX NSCLC) | growth (SN12C renal) | growth (UO-31 renal) | growth (ACHN renal) | growth (CAKI-1 renal) | growth (CCRF-CEM leukemia) | growth (MOLT-4 leukemia) | growth (TK-10 renal) | growth (A498 renal) |
| --- | --- | --- | --- | --- | --- | --- | --- | --- | --- | --- | --- | --- | --- | --- | --- | --- | --- | --- | --- | --- |
| CCSCC1CC(O)(c2ccccc2)C(c2ccccc2)C(c2ccc(F)cc2)O1 (configuration not stated) | 3.78% (active) | -18.7% (active) | -14% (active) | 8.78% (active) | -11.8% (active) | -21.1% (active) | -84.2% (active) | -44.4% (active) | -64.5% (active) | -39.4% (active) | -0.854% (active) | 0.894% (active) | -22.9% (active) | -0.34% (active) | -14.3% (active) | -13.5% (active) | 2.04% (active) | -48.2% (active) |  |  |
| Nc1c(C(=O)Nc2cccc(Cl)c2)sc2nc3c(cc12)C(=O)CCC3 | 32.4% (inactive) | 23.9% (inactive) | 25.9% (inactive) | 38.2% (inactive) | 46.4% (inactive) | 29.1% (inactive) | 27.2% (inactive) | 43.7% (inactive) | 46.1% (inactive) | 51.4% (inactive) |  | 58.2% (inactive) | 54.4% (inactive) | 57.1% (inactive) | 54.2% (inactive) | 40.3% (inactive) | 13.5% (inactive) | 57.1% (inactive) | 65% (inactive) | 49.3% (inactive) |
| CN(C)CCCn1c(=O)c2cc([N+](=O)[O-])ccc2c2cnc3[nH]ccc3c21 | 48% (inactive) | 16.2% (inactive) | 49.5% (inactive) | 53.5% (inactive) | 57.4% (inactive) | 48.4% (inactive) | 69.4% (inactive) | 74.6% (inactive) | 38.5% (inactive) | 104% (inactive) |  | 62.2% (inactive) | 47% (inactive) | 33.1% (inactive) | 27.9% (inactive) | 79.5% (inactive) | -26.4% (active) | 8.62% (active) | 50.5% (inactive) | 39.5% (inactive) |
| O=[N+]([O-])c1ccc(N/N=C/c2ccccc2O)nc1 | 29.9% (inactive) | 47% (inactive) | 52.9% (inactive) | 56.2% (inactive) | 28.5% (inactive) | 45.8% (inactive) | 20% (inactive) | 42.7% (inactive) | 26.4% (inactive) | 62% (inactive) |  | 29.7% (inactive) | 37.7% (inactive) | 25.5% (inactive) | 27.3% (inactive) | 4.68% (active) | 17.1% (inactive) | 14.3% (inactive) | 26.2% (inactive) | 97.8% (inactive) |
| CC(=O)C1CCC2C3CC(C)=C4CC(O)CCC4(C)C3CCC12C (configuration not stated) | 100% (inactive) | 96.4% (inactive) | 100% (inactive) | 97.5% (inactive) | 97.5% (inactive) | 88.2% (inactive) | 99.4% (inactive) | 91.6% (inactive) | 92.1% (inactive) | 105% (inactive) |  | 79.5% (inactive) | 99.2% (inactive) | 87.7% (inactive) | 94.8% (inactive) | 97.4% (inactive) | 92.4% (inactive) | 80% (inactive) | 110% (inactive) | 113% (inactive) |
| NC(CCC(=O)NC(CS)C(=O)NCC(=O)O)C(=O)O (configuration not stated) | 101% (inactive) | 106% (inactive) | 95.6% (inactive) | 99% (inactive) | 106% (inactive) | 81.5% (inactive) | 102% (inactive) | 96.7% (inactive) | 104% (inactive) | 116% (inactive) |  | 99.8% (inactive) | 108% (inactive) | 85.9% (inactive) | 104% (inactive) | 100% (inactive) | 121% (inactive) | 102% (inactive) | 154% (inactive) | 127% (inactive) |
| CC[C@]1(O)C[C@H]2CN(CCc3c([nH]c4ccccc34)C(C(=O)OC)(c3cc4c(cc3OC)N(C)[C@H]3[C@@](O)(C(=O)OC)[C@H](OC(C)=O)[C@]5(CC)[C@@H]6C[C@@H]6CN6CC[C@]43[C@@H]65)C2)C1 (some centres not stated) | 19.5% (inactive) | 7.29% (active) | -14.6% (active) | 24% (inactive) | 13.7% (inactive) | 18.9% (inactive) | -80.1% (active) | 14.5% (inactive) | 5.88% (active) | 53.7% (inactive) | 45.5% (inactive) | 35.2% (inactive) | 22.2% (inactive) | 9.66% (active) | 5.92% (active) | -13.2% (active) | 4.35% (active) | 3.74% (active) |  | 16.6% (inactive) |
| N#Cc1ccc(-c2ccc(-c3cccs3)o2)cc1F | 79.7% (inactive) | 84.5% (inactive) | 44.9% (inactive) | 110% (inactive) | 67.2% (inactive) | 87.5% (inactive) | 84.4% (inactive) | 81.6% (inactive) | 80.2% (inactive) | 91.9% (inactive) | 70.8% (inactive) |  | 89.1% (inactive) | 73.7% (inactive) | 64% (inactive) | 78.1% (inactive) |  | 66.3% (inactive) | 89.9% (inactive) | 95.9% (inactive) |
| COCc1nc(NS(=O)(=O)c2ccc(N)cc2)nc(C)c1Br | 97.7% (inactive) | 88.6% (inactive) | 89.4% (inactive) | 108% (inactive) | 103% (inactive) | 101% (inactive) | 102% (inactive) | 101% (inactive) | 94.1% (inactive) | 105% (inactive) |  | 95.9% (inactive) | 108% (inactive) | 95.4% (inactive) | 102% (inactive) | 102% (inactive) | 103% (inactive) | 103% (inactive) | 93.1% (inactive) | 118% (inactive) |
| CCS(=O)(=O)Nc1cccc(Nc2c3cccc(C)c3nc3c(C)cccc23)c1OC | 11.1% (inactive) | 11.3% (inactive) | 21.7% (inactive) | 38.8% (inactive) | 7.01% (active) | 21.4% (inactive) | 17.4% (inactive) | 45.5% (inactive) | 12.8% (inactive) | 56.9% (inactive) | 51.4% (inactive) |  | 12.5% (inactive) | 10.7% (inactive) | -1.64% (active) | 10.7% (inactive) |  | -12.8% (active) | 29.2% (inactive) | -1.15% (active) |
| COc1ccc(/C=N/NC(N)=S)c(OC)n1 | 86.9% (inactive) | 93.4% (inactive) | 79.5% (inactive) | 102% (inactive) | 95.8% (inactive) | 105% (inactive) | 93.1% (inactive) | 96.8% (inactive) | 102% (inactive) | 98.5% (inactive) | 94% (inactive) |  | 98.5% (inactive) | 95.2% (inactive) | 100% (inactive) | 113% (inactive) |  | 90.8% (inactive) | 112% (inactive) | 99.1% (inactive) |
| Clc1cc2nc(-c3ccccc3)c(-c3ccccc3)nc2cc1Cl | 88.7% (inactive) | 88.5% (inactive) | 87.9% (inactive) | 102% (inactive) | 95.7% (inactive) | 77.3% (inactive) | 89.4% (inactive) | 84.7% (inactive) | 86.2% (inactive) | 101% (inactive) |  | 82.6% (inactive) | 90.4% (inactive) | 55.7% (inactive) | 93.7% (inactive) | 89.4% (inactive) | 88.2% (inactive) |  | 123% (inactive) | 82% (inactive) |
| C#CCNc1nc(NCCNC(=O)CCl)nc(N(C)CCCCc2ccccc2)n1 | 92.4% (inactive) | 109% (inactive) | 104% (inactive) | 99.3% (inactive) | 98.6% (inactive) | 107% (inactive) | 53.8% (inactive) | 91.7% (inactive) | -12.5% (active) | 104% (inactive) |  | 102% (inactive) | 77.1% (inactive) | 82.4% (inactive) | 100% (inactive) | 95.2% (inactive) | 23.8% (inactive) | 43.3% (inactive) | 97.7% (inactive) | 99.2% (inactive) |
| Cc1cc2nc(CN)[nH]c2cc1C | 109% (inactive) | 51.3% (inactive) | 92% (inactive) | 102% (inactive) | 100% (inactive) | 99.8% (inactive) | 104% (inactive) | 113% (inactive) | 109% (inactive) | 108% (inactive) | 110% (inactive) |  | 111% (inactive) | 101% (inactive) | 112% (inactive) | 108% (inactive) |  | 102% (inactive) | 104% (inactive) | 98.7% (inactive) |
| COc1ccc(-c2cc(-c3ccc(OC)cc3)c3sc(=O)[nH]c3n2)cc1 | 90.2% (inactive) | 102% (inactive) | 88.6% (inactive) | 73.8% (inactive) | 72.6% (inactive) | 86.1% (inactive) | 96.4% (inactive) | 90.1% (inactive) | 92.3% (inactive) | 115% (inactive) | 103% (inactive) | 86.6% (inactive) | 73.7% (inactive) | 53.4% (inactive) | 93.7% (inactive) | 76.8% (inactive) | 108% (inactive) | 92.9% (inactive) |  | -1.41% (active) |
| O/N=C1\c2ccccc2-c2ccc(Br)cc21 | 102% (inactive) | 101% (inactive) | 107% (inactive) | 104% (inactive) | 104% (inactive) | 101% (inactive) | 104% (inactive) | 105% (inactive) | 105% (inactive) | 118% (inactive) | 115% (inactive) | 88.6% (inactive) | 101% (inactive) | 81.6% (inactive) | 94.2% (inactive) | 91.6% (inactive) | 71.8% (inactive) | 89.2% (inactive) |  |  |
